Calls of active or inactive are those of the source. Rule for the calls: active = hit-call score of the fitted dose curve at least 0.9, where 1 is the maximum; inactive = score below 0.9.

Chain of human MSK1 (RPS6KA5) AGC Kinase, RPS6KA5 (gene 9252) (O75582 whole entry, looked up): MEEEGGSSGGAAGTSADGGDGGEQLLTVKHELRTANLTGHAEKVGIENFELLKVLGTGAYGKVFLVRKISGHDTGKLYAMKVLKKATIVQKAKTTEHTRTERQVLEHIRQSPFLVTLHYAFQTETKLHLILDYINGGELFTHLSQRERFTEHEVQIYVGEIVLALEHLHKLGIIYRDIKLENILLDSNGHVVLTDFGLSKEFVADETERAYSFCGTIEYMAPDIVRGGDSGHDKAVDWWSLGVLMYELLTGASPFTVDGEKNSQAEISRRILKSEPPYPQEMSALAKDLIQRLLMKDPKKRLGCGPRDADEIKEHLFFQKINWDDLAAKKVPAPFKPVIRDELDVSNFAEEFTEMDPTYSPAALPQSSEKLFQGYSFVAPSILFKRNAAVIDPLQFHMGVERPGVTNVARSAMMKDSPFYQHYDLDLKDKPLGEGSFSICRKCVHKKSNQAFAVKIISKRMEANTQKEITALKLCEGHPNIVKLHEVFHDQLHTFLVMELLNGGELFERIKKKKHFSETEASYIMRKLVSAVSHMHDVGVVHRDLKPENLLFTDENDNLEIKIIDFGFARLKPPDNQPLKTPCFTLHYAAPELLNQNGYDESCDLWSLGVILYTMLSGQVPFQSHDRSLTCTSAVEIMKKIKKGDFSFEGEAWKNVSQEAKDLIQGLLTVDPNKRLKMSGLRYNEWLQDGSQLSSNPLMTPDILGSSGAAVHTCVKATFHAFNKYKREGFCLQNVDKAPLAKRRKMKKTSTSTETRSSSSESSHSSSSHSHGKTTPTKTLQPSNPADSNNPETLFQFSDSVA

This assay has as its target human MSK1 (RPS6KA5) AGC Kinase, RPS6KA5 (gene 9252) (UniProt O75582). Nature of the assay: ERF_FR_ENZ_hMSK1: Eurofins (ERF) Enzymatic Radiometric [Km ATP] KinaseProfiler LeadHunter Assay for human MSK1 (RPS6KA5) AGC Kinase. The procedure: ERF_FR_ENZ_hMSK1 is a biochemical, single-readout assay that uses extracted gene-proteins in a cell-free assay. Measurements were taken 0.16 hour after chemical dosing in a 96-well plate. See MSK1 Human AGC Kinase Enzymatic Radiometric Assay [Km ATP], Cerep.ERF_FR_ENZ_hMSK1 is an assay component calculated from the ERF_FR_ENZ_hMSK1 assay. It is designed to measure enzyme activity using a type of enzyme reporter as detected by scintillation counting with radiometry technology.Data from the assay component ERF_FR_ENZ_hMSK1 was analyzed at the assay endpoint, ERF_FR_ENZ_hMSK1, in the positive analysis fitting direction relative to DMSO as the negative control and baseline of activity. Using a type of enzyme reporter, loss-of-signal activity can be used to understand changes in enzymatic activity as they relate to gene MSK1. To generalize the intended target to other relatable targets, this assay endpoint is annotated to the kinase intended target family, where the subfamily is serine/threonine kinase.
MSK1 (h) is incubated with 8 mM MOPS pH 7.0, 0.2 mM EDTA, 30 uM […], 10 mM MgAcetate and [g- 33P]-ATP (specific activity and concentration as required). The reaction is initiated by the addition of the Mg/ATP mix. After incubation for 40 minutes at room temperature, the reaction is stopped by the addition of phosphoric acid to a concentration of 0.5%. […]
As a reminder, the AC50 is the concentration at which the activity in the assay is half-maximal. For `COc1cc(CCC(=O)CC(=O)CCc2ccc(O)c(OC)c2)ccc1O`, the AC50 was 2.12 µM (active). Take `O=C(/C=C/c1ccc(O)cc1)CC(=O)/C=C/c1ccc(O)cc1`: the AC50 was 5 µM (active).

For the origin of these results see PubChem BioAssay AID2284114 (EPA ToxCast).
